Measured values: PubChem BioAssay (NCATS)
Records with an inconclusive call do not appear. Active and inactive are the calls of the source. Calls follow the shape of the dose curve; as a rule, active = well fitted curve in the direction sought with a large enough effect; inconclusive = small, poorly fitted or top-dose-only effect, or another doubt; inactive = no such curve, though single readings can be large; an effect the other way counts as inactive or inconclusive.

Legend:
NIH3T3 = assay: qHTS assay to identify novel small-molecules to repurpose for Merkel cell carcinoma treatment (AID 1296009); details: MCC and control cell lines, CellTiter-Glo viability, 72 h; at 44.8 µM (top of the series) unless noted; also: nearly all actives have a fitted effect of over 60% in size
Summary of the method: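 Cells were treated for 72 hr at 37 degree celsius with compounds in 8- or 11-point dose response. Viability was read by CellTiter-Glo luminescence, normalized to no-cell (cytotoxicity) and DMSO controls.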

C33A = assay: Primary qHTS to identify gynecologic anti-cancer compounds using libraries of approved drugs and bioactive compounds (AID 1345084); details: Gynecologic cancer cell panel viability, ATPlite luminescence, 48 h; series mostly up to 57.5 µM; also: % is scaled to controls: 0 for no effect and ±100 for the full control effect; nearly all actives have a fitted effect of over 55% in size
Summary of the method: (§1)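 Luminescence from the ATPlite ATP-monitoring reagent indicates viable cell number; lower signal means cytotoxicity. Cells received compound 16 h after seeding and were exposed for 48 h across five concentrations.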

CAOV3 = assay: as above; details: Gynecologic cancer cell panel viability, ATPlite luminescence, 48 h; series mostly up to 57.5 µM
Summary of the method: as §1

CASKI = assay: as above; details: Gynecologic cancer cell panel viability, ATPlite luminescence, 48 h; series mostly up to 57.5 µM
Summary of the method: as §1

Es-2 = assay: as above; details: Gynecologic cancer cell panel viability, ATPlite luminescence, 48 h; series mostly up to 57.5 µM
Summary of the method: as §1

HeLa = assay: as above; details: Gynecologic cancer cell panel viability, ATPlite luminescence, 48 h; series mostly up to 57.5 µM
Summary of the method: as §1

Hek293T = assay: as above; details: Gynecologic cancer cell panel viability, ATPlite luminescence, 48 h, control line for the selectivity index; series mostly up to 57.5 µM
Summary of the method: as §1

JEG-3 = assay: as above; details: Gynecologic cancer cell panel viability, ATPlite luminescence, 48 h; series mostly up to 57.5 µM
Summary of the method: as §1

C=C(C)C(O)COc1ccc(CC(=O)O)cc1 (configuration not stated)
inactive: outcome (NIH3T3) | Potency (C33A) | Potency (CAOV3) | outcome (CASKI) | Potency (Es-2) | Potency (HeLa) | Potency (Hek293T) | Potency (JEG-3)

CCN=C1N[C@@H]2[C@@H](O)[C@H](O)[C@@H](CO)O[C@@H]2S1
inactive: outcome (NIH3T3) | Potency (C33A) | Potency (CAOV3) | outcome (CASKI) | Potency (Es-2) | Potency (HeLa) | Potency (Hek293T) | Potency (JEG-3)

C=C1C(=O)OC2CC(COC(=O)C(C)C)=C(C(C)CCCOC(C)=O)[C@@H](OC(C)=O)C12 (some centres not stated)
inactive: outcome (NIH3T3) inactive [at 17.4 µM] | Potency (C33A) | Potency (CAOV3) | outcome (CASKI) | Potency (Es-2) | Potency (HeLa) | Potency (Hek293T) | Potency (JEG-3)

CC1=CC[C@@]2(C)CC[C@@](O)(C(C)C)[C@@H]2[C@@H](O)C1
inactive: outcome (NIH3T3) | Potency (C33A) | Potency (CAOV3) | outcome (CASKI) | Potency (Es-2) | Potency (HeLa) | Potency (Hek293T) | Potency (JEG-3)

CC1=C2CC(=O)C(C)CC/C=C(\C)CC2(O)OC1=O (configuration not stated)
inactive: outcome (NIH3T3) | Potency (C33A) | Potency (CAOV3) | outcome (CASKI) | Potency (Es-2) | Potency (HeLa) | Potency (Hek293T) | Potency (JEG-3)

C/C(=C\C1CCC(C)C2CCC3(C)OC123)C(=O)O (configuration not stated)
inactive: outcome (NIH3T3) | Potency (C33A) | Potency (CAOV3) | outcome (CASKI) | Potency (Es-2) | Potency (HeLa) | Potency (Hek293T) | Potency (JEG-3)

COc1ccc(C2C(C(=O)O)C(C(=O)O)C2c2ccc(OC)cc2O[C@@H]2O[C@H](CO)[C@@H](O)[C@H](O)[C@H]2O)c(O[C@@H]2O[C@H](CO)[C@@H](O)[C@H](O)[C@H]2O)c1 (some centres not stated)
inactive: outcome (NIH3T3) inactive [at 17.4 µM] | Potency (C33A) | Potency (CAOV3) | outcome (CASKI) | Potency (Es-2) | Potency (HeLa) | Potency (Hek293T) | Potency (JEG-3)

C=C(C(=O)O)[C@@H]1CC[C@H](C)[C@@H]2CC(=O)C(C)=C2C1
inactive: outcome (NIH3T3) | Potency (C33A) | Potency (CAOV3) | outcome (CASKI) | Potency (Es-2) | Potency (HeLa) | Potency (Hek293T) | Potency (JEG-3)

CC1(C)CC[C@]2(C(=O)O[C@@H]3O[C@H](CO)[C@@H](O)[C@H](O)[C@H]3O)CC[C@]3(C)C(=CCC4[C@@]5(C)C[C@@H](O)[C@H](O)[C@@](C)(CO)C5[C@H](O)C[C@]43C)C2[C@@H]1O (some centres not stated)
inactive: outcome (NIH3T3) inactive [at 17.4 µM] | Potency (C33A) | Potency (CAOV3) | outcome (CASKI) | Potency (Es-2) | Potency (HeLa) | Potency (Hek293T) | Potency (JEG-3)

CC(=O)O[C@@H]1C(=O)C(C)=C(CCC(C)CC(=O)O)[C@@]2(C)CCCC(C)(C)C12 (some centres not stated)
inactive: outcome (NIH3T3) | Potency (C33A) | Potency (CAOV3) | outcome (CASKI) | Potency (Es-2) | Potency (HeLa) | Potency (Hek293T) | Potency (JEG-3)

CC1=CCC2C(C)(C)CCCC2(C)C1CC12OC1C(O)C(CO)=CC2O (configuration not stated)
inactive: outcome (NIH3T3) | Potency (C33A) | Potency (CAOV3) | outcome (CASKI) | Potency (Es-2) | Potency (HeLa) | Potency (Hek293T) | Potency (JEG-3)

O=C(NC1Cc2ccccc2N(C[C@@H](O)CO)C1=O)c1cc2cc(Cl)sc2[nH]1 (some centres not stated)
inactive: outcome (NIH3T3) | Potency (C33A) | Potency (CAOV3) | outcome (CASKI) | Potency (Es-2) | Potency (HeLa) | Potency (Hek293T) | Potency (JEG-3)

CC(C)=CCC[C@](C)(O[C@@H]1O[C@H](CO)[C@@H](O)[C@H](O)[C@H]1O)[C@H]1CC[C@]2(C)[C@@H]1[C@H](O)CC1[C@@]3(C)CC[C@H](O)C(C)(C)C3[C@@H](O[C@@H]3O[C@H](CO)[C@@H](O)[C@H](O)[C@H]3O[C@@H]3O[C@@H](C)[C@H](O)[C@@H](O)[C@H]3O)C[C@]12C (some centres not stated)
inactive: outcome (NIH3T3) inactive [at 9.27 µM] | activity change, negative = cytotoxicity (C33A) -11.8% [at 11.6 µM] | activity change, negative = cytotoxicity (CAOV3) -9.95% [at 11.6 µM] | activity change, negative = cytotoxicity (CASKI) -3.66% [at 11.6 µM] | activity change, negative = cytotoxicity (Es-2) 5.12% [at 11.6 µM] | activity change, negative = cytotoxicity (HeLa) 11.5% [at 11.6 µM] | activity change, negative = cytotoxicity (Hek293T) -2.65% [at 11.6 µM] | activity change, negative = cytotoxicity (JEG-3) -0.108% [at 11.6 µM]

CN1CCN(c2nc(-c3ccc(C(=O)NC4(C(=O)NCC#N)CCCCC4)cc3)cs2)CC1
inactive: outcome (NIH3T3) | Potency (C33A) | Potency (CAOV3) | outcome (CASKI) | Potency (Es-2) | Potency (HeLa) | Potency (Hek293T) | Potency (JEG-3)

O=C(CCc1ccccc1)c1c(O)c([C@@H]2O[C@H](CO)[C@@H](O)[C@H](O)[C@H]2O)c(O)c([C@@H]2O[C@H](CO)[C@@H](O)[C@H](O)[C@H]2O)c1O
inactive: outcome (NIH3T3) inactive [at 17.4 µM] | Potency (C33A) | Potency (CAOV3) | outcome (CASKI) | Potency (Es-2) | Potency (HeLa) | Potency (Hek293T) | Potency (JEG-3)

CC1(O)CCC2C(C3C1CCC3(C)O)C2(C)C (configuration not stated)
inactive: outcome (NIH3T3) | Potency (C33A) | Potency (CAOV3) | outcome (CASKI) | Potency (Es-2) | Potency (HeLa) | Potency (Hek293T) | Potency (JEG-3)

CC(C(=O)Nc1cc(C#N)ccc1CCCC(=O)O)c1ccc(F)c2ccccc12 (configuration not stated)
inactive: outcome (NIH3T3) | Potency (C33A) | Potency (CAOV3) | outcome (CASKI) | Potency (Es-2) | Potency (HeLa) | Potency (Hek293T) | Potency (JEG-3)

CC1=C2C(=O)C=C(CO)C2[C@H]2OC(=O)[C@H](C)[C@@H]2[C@@H](OC(=O)Cc2ccc(O)cc2)C1 (some centres not stated)
inactive: outcome (NIH3T3) inactive [at 17.4 µM] | Potency (C33A) | Potency (CAOV3) | outcome (CASKI) | Potency (Es-2) | Potency (HeLa) | Potency (Hek293T) | Potency (JEG-3)

CC[C@H]1OC(=O)[C@H](C)[C@@H](O[C@H]2C[C@@](C)(OC)[C@@H](O)[C@H](C)O2)C(C)[C@@H](O[C@@H]2O[C@H](C)C[C@H](N(C)C)[C@H]2O)[C@](C)(O)C[C@@H](C)CN(C)[C@H](C)[C@@H](O)[C@]1(C)O (some centres not stated)
inactive: outcome (NIH3T3) | Potency (C33A) | Potency (CAOV3) | outcome (CASKI) | Potency (Es-2) | Potency (HeLa) | Potency (Hek293T) | Potency (JEG-3)

COc1ccc(O[C@@H]2O[C@H](CO)[C@@H](O)[C@H](O)[C@H]2O)cc1OC
inactive: outcome (NIH3T3) | Potency (C33A) | Potency (CAOV3) | outcome (CASKI) | Potency (Es-2) | Potency (HeLa) | Potency (Hek293T) | Potency (JEG-3)

COc1ccc(CCC(=O)O)c(O[C@@H]2O[C@H](CO)[C@@H](O)[C@H](O)[C@H]2O)c1
inactive: outcome (NIH3T3) | Potency (C33A) | Potency (CAOV3) | outcome (CASKI) | Potency (Es-2) | Potency (HeLa) | Potency (Hek293T) | Potency (JEG-3)

C=C1CCC2(OC1)OC1CC3C4CC=C5CC(O)CC(O[C@@H]6OC[C@H](OC(=O)C(O)C(C)CC)[C@H](O)[C@H]6O[C@@H]6O[C@@H](C)[C@H](O)[C@@H](O)[C@H]6O)C5(C)C4CCC3(C)C1C2C (some centres not stated)
inactive: outcome (NIH3T3) inactive [at 9.27 µM] | activity change, negative = cytotoxicity (C33A) 4.8% [at 11.6 µM] | activity change, negative = cytotoxicity (CAOV3) 21.8% [at 11.6 µM] | activity change, negative = cytotoxicity (CASKI) 19.8% [at 11.6 µM] | activity change, negative = cytotoxicity (Es-2) -3.44% [at 11.6 µM] | activity change, negative = cytotoxicity (HeLa) 13.3% [at 11.6 µM] | activity change, negative = cytotoxicity (Hek293T) 16.6% [at 11.6 µM] | activity change, negative = cytotoxicity (JEG-3) 16.8% [at 11.6 µM]

COC(=O)C1=CO[C@@H](O[C@@H]2O[C@H](CO)[C@@H](O)[C@H](O)[C@H]2O)[C@@H]2[C@@H](C)[C@@H](OC(=O)/C=C/c3ccccc3)[C@@H](O)[C@H]12
inactive: outcome (NIH3T3) inactive [at 17.4 µM] | Potency (C33A) | Potency (CAOV3) | outcome (CASKI) | Potency (Es-2) | Potency (HeLa) | Potency (Hek293T) | Potency (JEG-3)

C[C@]1(OC(=O)/C=C\c2ccc(O)cc2)C[C@@H](O)[C@]2(O)C=CO[C@@H](O[C@@H]3O[C@H](CO)[C@@H](O)[C@H](O)[C@H]3O)C12 (some centres not stated)
inactive: outcome (NIH3T3) inactive [at 17.4 µM] | Potency (C33A) | Potency (CAOV3) | outcome (CASKI) | Potency (Es-2) | Potency (HeLa) | Potency (Hek293T) | Potency (JEG-3)
